{
  "source": "PubChem BioAssay AID1159580",
  "about": "(chemical genetic matrix, 2015)",
  "assay": "chemical genetic growth profiling, strain panel (AID 1159580);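 further: tested at 20 µM; growth read once vehicle control cultures reached saturation at 30 °C; 1 = growth at the plate median or of vehicle wells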",
  "details": "S. cerevisiae deletion strains, growth OD",
  "note": "Where “and” joins values, the source holds several entries; their conditions need not be identical. Identical values can stand only once. In all, about 5,500 compounds went through this assay and about 2,000 (36%) were called active. About 18% were inconclusive and are not listed. No stated cut-off is given here; in the data, active means normalized growth mostly below about 0.91 (no sharp cut-off); inconclusive means no clear call, values can overlap the other calls; inactive means mostly above about 0.92. This is one part of the list.",
  "data": [
    {"compound": "Nc1ncnc2nc[nH]c12", "values": [
      {"measurement": "normalized growth", "setting": "locus YAL013W, strain DEP1, stronger effect = lower value", "result": "0.94 (inactive)"},
      {"measurement": "normalized growth", "setting": "locus YAL021C, strain ccr4, stronger effect = lower value", "result": "0.99 (inactive)"},
      {"measurement": "normalized growth", "setting": "locus YAL026C, strain drs2, stronger effect = lower value", "result": "0.99 (inactive)"},
      {"measurement": "normalized growth", "setting": "locus YAL030W, strain snc1, stronger effect = lower value", "result": "0.981 (inactive)"},
      {"measurement": "normalized growth", "setting": "locus YBL061C, strain skt5, stronger effect = lower value", "result": "0.98 (inactive)"},
      {"measurement": "normalized growth", "setting": "locus YBR009C, strain hhf1, stronger effect = lower value", "result": "0.992 (inactive)"},
      {"measurement": "normalized growth", "setting": "locus YBR021W, strain FUR4, stronger effect = lower value", "result": "0.201 (active)"},
      {"measurement": "normalized growth", "setting": "locus YBR023C, strain chs3, stronger effect = lower value", "result": "0.986 (inactive)"},
      {"measurement": "normalized growth", "setting": "locus YBR171W, strain sec66, stronger effect = lower value", "result": "0.976 (inactive)"},
      {"measurement": "normalized growth", "setting": "locus YBR229C, strain ROT2, stronger effect = lower value", "result": "1.02 (inactive)"},
      {"measurement": "normalized growth", "setting": "locus YBR231C, strain swc5, stronger effect = lower value", "result": "0.982 (inactive)"},
      {"measurement": "normalized growth", "setting": "locus YBR279W, strain paf1, stronger effect = lower value", "result": "0.993 (inactive)"},
      {"measurement": "normalized growth", "setting": "locus YCL011C, strain gbp2, stronger effect = lower value", "result": "0.978 (inactive)"},
      {"measurement": "normalized growth", "setting": "locus YCL016C, strain dcc1, stronger effect = lower value", "result": "0.973 (inactive)"},
      {"measurement": "normalized growth", "setting": "locus YCL029C, strain bik1, stronger effect = lower value", "result": "0.923 (inactive)"},
      {"measurement": "normalized growth", "setting": "locus YCL061C, strain MRC1, stronger effect = lower value", "result": "0.981 (inactive)"},
      {"measurement": "normalized growth", "setting": "locus YCL069W, strain vba3, stronger effect = lower value", "result": "0.99 (inactive)"},
      {"measurement": "normalized growth", "setting": "locus YCR088W, strain abp1, stronger effect = lower value", "result": "0.985 (inactive)"},
      {"measurement": "normalized growth", "setting": "locus YDL005C, strain med2, stronger effect = lower value", "result": "0.985 (inactive)"},
      {"measurement": "normalized growth", "setting": "locus YDL035C, strain GPR1, stronger effect = lower value", "result": "0.894 (inactive)"},
      {"measurement": "normalized growth", "setting": "locus YDL040C, strain nat1, stronger effect = lower value", "result": "0.983 (inactive)"},
      {"measurement": "normalized growth", "setting": "locus YDL074C, strain BRE1, stronger effect = lower value", "result": "0.645 (active)"},
      {"measurement": "normalized growth", "setting": "locus YDL101C, strain DUN1, stronger effect = lower value", "result": "0.968 (inactive)"},
      {"measurement": "normalized growth", "setting": "locus YDL185W, strain tfp1, stronger effect = lower value", "result": "1.01 (inactive)"},
      {"measurement": "normalized growth", "setting": "locus YDL192W, strain arf1, stronger effect = lower value", "result": "0.797 (active)"},
      {"measurement": "normalized growth", "setting": "locus YDR001C, strain nth1, stronger effect = lower value", "result": "0.983 (inactive)"},
      {"measurement": "normalized growth", "setting": "locus YDR069C, strain doa4, stronger effect = lower value", "result": "1.01 (inactive)"},
      {"measurement": "normalized growth", "setting": "locus YDR101C, strain arx1, stronger effect = lower value", "result": "0.866 (active)"},
      {"measurement": "normalized growth", "setting": "locus YDR137W, strain rgp1, stronger effect = lower value", "result": "0.985 (inactive)"},
      {"measurement": "normalized growth", "setting": "locus YDR150W, strain NUM1, stronger effect = lower value", "result": "1.02 (inactive)"},
      {"measurement": "normalized growth", "setting": "locus YDR159W, strain sac3, stronger effect = lower value", "result": "1 (inactive)"},
      {"measurement": "normalized growth", "setting": "locus YDR162C, strain NBP2, stronger effect = lower value", "result": "0.951 (inactive)"},
      {"measurement": "normalized growth", "setting": "locus YDR195W, strain ref2", "result": "0.998 (inactive)"},
      {"measurement": "normalized growth", "setting": "locus YDR297W, strain sur2, stronger effect = lower value", "result": "1.01 (inactive)"},
      {"measurement": "normalized growth", "setting": "locus YDR318W, strain mcm21, stronger effect = lower value", "result": "0.939 (inactive)"},
      {"measurement": "normalized growth", "setting": "locus YDR334W, strain swr1, stronger effect = lower value", "result": "0.982 (inactive)"},
      {"measurement": "normalized growth", "setting": "locus YDR335W, strain msn5, stronger effect = lower value", "result": "0.984 (inactive)"},
      {"measurement": "normalized growth", "setting": "locus YDR388W, stronger effect = lower value", "result": "0.98 (inactive)"},
      {"measurement": "normalized growth", "setting": "locus YDR392W, strain spt3, stronger effect = lower value", "result": "0.968 (inactive)"},
      {"measurement": "normalized growth", "setting": "locus YDR502C, strain sam2, stronger effect = lower value", "result": "0.908 (active)"},
      {"measurement": "normalized growth", "setting": "locus YEL003W, strain gim4, stronger effect = lower value", "result": "1.01 (inactive)"},
      {"measurement": "normalized growth", "setting": "locus YEL037C, strain rad23, stronger effect = lower value", "result": "0.984 (inactive)"},
      {"measurement": "normalized growth", "setting": "locus YEL061C, strain CIN8 (second series), stronger effect = lower value", "result": "0.986 (inactive)"},
      {"measurement": "normalized growth", "setting": "locus YEL061C, strain CIN8, stronger effect = lower value", "result": "0.996 (inactive)"},
      {"measurement": "normalized growth", "setting": "locus YER015W, strain faa2, stronger effect = lower value", "result": "0.994 (inactive)"},
      {"measurement": "normalized growth", "setting": "locus YER016W, strain bim1, stronger effect = lower value", "result": "0.994 (inactive)"},
      {"measurement": "normalized growth", "setting": "locus YER110C, stronger effect = lower value", "result": "1 (inactive)"},
      {"measurement": "normalized growth", "setting": "locus YER111C, strain swi4, stronger effect = lower value", "result": "0.983 (inactive)"},
      {"measurement": "normalized growth", "setting": "locus YER155C, strain BEM2 (second series), stronger effect = lower value", "result": "0.989 (inactive)"},
      {"measurement": "normalized growth", "setting": "locus YER155C, strain BEM2, stronger effect = lower value", "result": "0.792 (active)"},
      {"measurement": "normalized growth", "setting": "locus YER167W, strain BCK2, stronger effect = lower value", "result": "1.01 (inactive)"},
      {"measurement": "normalized growth", "setting": "locus YFR010W, strain ubp6, stronger effect = lower value", "result": "0.982 (inactive)"},
      {"measurement": "normalized growth", "setting": "locus YGL078C, strain dbp3, stronger effect = lower value", "result": "0.969 (inactive)"},
      {"measurement": "normalized growth", "setting": "locus YGL086W, strain mad1, stronger effect = lower value", "result": "0.838 (active)"},
      {"measurement": "normalized growth", "setting": "locus YGL167C, strain pmr1, stronger effect = lower value", "result": "0.979 (inactive)"},
      {"measurement": "normalized growth", "setting": "locus YGL173C, strain kem1, stronger effect = lower value", "result": "0.984 (inactive)"},
      {"measurement": "normalized growth", "setting": "locus YGL227W, strain vid30, stronger effect = lower value", "result": "0.987 (inactive)"},
      {"measurement": "normalized growth", "setting": "locus YGL240W, strain doc1, stronger effect = lower value", "result": "0.997 (inactive)"},
      {"measurement": "normalized growth", "setting": "locus YGL248W, strain PDE1, stronger effect = lower value", "result": "0.9 (inactive)"},
      {"measurement": "normalized growth", "setting": "locus YGL253W, strain hxk2, stronger effect = lower value", "result": "0.987 (inactive)"},
      {"measurement": "normalized growth", "setting": "locus YGR078C, strain PAC10, stronger effect = lower value", "result": "0.828 (active)"},
      {"measurement": "normalized growth", "setting": "locus YGR135W, strain pre9, stronger effect = lower value", "result": "0.922 (inactive)"},
      {"measurement": "normalized growth", "setting": "locus YGR252W, strain gcn5, stronger effect = lower value", "result": "0.705 (active)"},
      {"measurement": "normalized growth", "setting": "locus YHR013C, strain ard1, stronger effect = lower value", "result": "0.975 (inactive)"},
      {"measurement": "normalized growth", "setting": "locus YHR027C, strain rpn1, stronger effect = lower value", "result": "0.979 (inactive)"},
      {"measurement": "normalized growth", "setting": "locus YHR030C, strain SLT2, stronger effect = lower value", "result": "0.393 (active) and 1.02 (inactive)"},
      {"measurement": "normalized growth", "setting": "locus YHR079C, strain IRE1 (second series), stronger effect = lower value", "result": "0.974 (inactive)"},
      {"measurement": "normalized growth", "setting": "locus YHR079C, strain IRE1, stronger effect = lower value", "result": "1.02 (inactive)"},
      {"measurement": "normalized growth", "setting": "locus YHR094C, strain hxt1, stronger effect = lower value", "result": "0.999 (inactive)"},
      {"measurement": "normalized growth", "setting": "locus YHR129C, strain ARP1, stronger effect = lower value", "result": "0.898 (active)"},
      {"measurement": "normalized growth", "setting": "locus YHR142W, strain chs7, stronger effect = lower value", "result": "0.955 (inactive)"},
      {"measurement": "normalized growth", "setting": "locus YHR200W, strain rpn10, stronger effect = lower value", "result": "0.998 (inactive)"},
      {"measurement": "normalized growth", "setting": "locus YIL066C, strain RNR3, stronger effect = lower value", "result": "0.862 (active)"},
      {"measurement": "normalized growth", "setting": "locus YIL073C, strain SPO22, stronger effect = lower value", "result": "0.594 (active)"},
      {"measurement": "normalized growth", "setting": "locus YIL125W, strain kgd1, stronger effect = lower value", "result": "0.991 (inactive)"},
      {"measurement": "normalized growth", "setting": "locus YIR030C, strain dcg1, stronger effect = lower value", "result": "0.988 (inactive)"},
      {"measurement": "normalized growth", "setting": "locus YJL092W, strain hpr5, stronger effect = lower value", "result": "0.99 (inactive)"},
      {"measurement": "normalized growth", "setting": "locus YJL095W, strain BCK1 (second series), stronger effect = lower value", "result": "0.984 (inactive)"},
      {"measurement": "normalized growth", "setting": "locus YJL095W, strain BCK1, stronger effect = lower value", "result": "0.593 (active) and 1.02 (inactive)"},
      {"measurement": "normalized growth", "setting": "locus YJL115W, strain asf1, stronger effect = lower value", "result": "0.99 (inactive)"},
      {"measurement": "normalized growth", "setting": "locus YJL129C, strain trk1, stronger effect = lower value", "result": "0.99 (inactive)"},
      {"measurement": "normalized growth", "setting": "locus YJL134W, strain LCB3, stronger effect = lower value", "result": "1.02 (inactive)"},
      {"measurement": "normalized growth", "setting": "locus YJL154C, strain vps35, stronger effect = lower value", "result": "0.997 (inactive)"},
      {"measurement": "normalized growth", "setting": "locus YJL164C, strain tpk1, stronger effect = lower value", "result": "0.993 (inactive)"},
      {"measurement": "normalized growth", "setting": "locus YJL166W, strain qcr8, stronger effect = lower value", "result": "0.977 (inactive)"},
      {"measurement": "normalized growth", "setting": "locus YJL168C, strain set2, stronger effect = lower value", "result": "1 (inactive)"},
      {"measurement": "normalized growth", "setting": "locus YJL187C, strain SWE1 (second series), stronger effect = lower value", "result": "0.863 (active)"},
      {"measurement": "normalized growth", "setting": "locus YJL187C, strain SWE1, stronger effect = lower value", "result": "0.98 (inactive)"},
      {"measurement": "normalized growth", "setting": "locus YJR043C, strain POL32, stronger effect = lower value", "result": "0.907 (inactive)"}
    ]}
  ]
}
